Here are results for seven compounds from PubChem BioAssay (Tox21).

A number with no mark means an inactive call. Inconclusive results are not listed. The source made the active and inactive calls. Unless noted, calls come from the whole dose curve; as a rule, active = well fitted curve in the direction sought with a large enough effect in the repeat runs; inconclusive = weak or mixed curves; inactive = no such curve, though single readings can be large; an effect the other way counts as inactive or inconclusive.

Assay [1] is described as follows: qHTS assay for small molecule agonists of the p53 signaling pathway (AID 651631; calls by dose curve; note: nearly all actives have a fitted effect of over 15% in size). The method, boiled down: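 Beta-lactamase reporter activity under p53 response elements was quantified in HCT-116 cells by FRET fluorescence, following 16 h incubation with test compounds at 37 °C and 2 h substrate development at room temperature.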
On the technique in general: In qHTS, concentration-response curves come from the screen itself.

A short description of assay [2]: qHTS assay for small molecules that induce genotoxicity in human embryonic kidney cells expressing luciferase-tagged ATAD5 (AID 651632). Note: nearly all actives have a fitted effect of over 15% in size. The method, boiled down:
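Luminescence read-out: after 16 hr compound exposure at 37C, ATAD5-luciferase HEK293T cells received Amplite, 30 min RT, then CCD imaging. A rise in signal marks genotoxic stress.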

The nature of assay [3]: qHTS assay for small molecule agonists of the p53 signaling pathway - cell viability (AID 651633; calls by dose curve; note: nearly all actives have a fitted effect of over 30% in size; note: potency is the fitted concentration of half-maximal effect). The method, boiled down: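 p53RE-bla cells, seeded at 4,000 per well and rested 5 h at 37 C/5% CO2, received compounds in DMSO for 16 h at 37 C. CellTiter-Glo was then added, and luminescence was read after 30 min at room temperature to gauge cytotoxicity.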
Assay [4] is described as follows: qHTS assay for small molecule disruptors of the mitochondrial membrane potential - cell viability (AID 720634; calls by dose curve;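 note: human HepG2 liver cancer cells; series mostly up to about 83 µM; nearly all actives have a fitted effect of over 20% in size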). The method, boiled down:
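Luminescence from CellTiter-Glo (ATP content) gave viability in HepG2 cells, read in the same wells as the MMP dye assay after 1 hr compound exposure at 37 C.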

The nature of assay [5]: qHTS assay for small molecule disruptors of the mitochondrial membrane potential (AID 720635). The method, boiled down: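 HepG2 cells (2,000/well) attached overnight at 37C, then took compound for 1 hr at 37C, 5% CO2. Mito-MPS dye was added for 30 min; fluorescence was read at 490/535 nm (monomers) and 540/590 nm (aggregates).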
Assay [6] in a line: qHTS assay to test for compound auto fluorescence at 590 nm (red) in HepG2 cells (AID 720674). Summed up: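 Intrinsic compound fluorescence in the red window (Ex/Em 540/590 nm) is measured in attached HepG2 cells exposed for 1 hr, DMSO vehicle as baseline, benchmarked to Rose Bengal sodium.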
The nature of assay [7]: qHTS assay to test for compound auto fluorescence at 535 nm (green) in HepG2 cells (AID 720675).
A short description of assay [8]: qHTS assay to test for compound auto fluorescence at 460 nm (blue) in HEK293 cells (AID 720678). The method, boiled down:
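HEK293, 2,000 cells/well, 10% dialyzed FBS; attach 4-5 hr 37C; pin compound or DMSO; o/n 37C/5% CO2; fluorescence 405/460 nm; triamterene-equivalent units.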

A short description of assay [9]: qHTS assay to test for compound auto fluorescence at 590 nm (red) in HEK293 cells (AID 720679). The method, boiled down: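 Intensity at 540nm excitation and 590nm emission is reported as Rose Bengal sodium-equivalent autofluorescence. Measurements followed overnight exposure (37C, 5% CO2) of HEK293 cells, 2,000 per well, to 23 nL compound.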
Assay [10] in a line: qHTS assay to test for compound auto fluorescence at 535 nm (green) in HEK293 cells (AID 720680).
The nature of assay [11]: qHTS assay to test for compound auto fluorescence at 460 nm (blue) in HEK293 cell free culture (AID 720681). Summed up: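 Test compounds were pinned into cell-free culture medium (DMEM with 10% FBS) and fluorescence was read directly at Ex/Em 405/460 nm. Signals were expressed as fluorescence equivalents of triamterene, with DMSO vehicle as control.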
Assay [12] can be described thus: qHTS assay to test for compound auto fluorescence at 535 nm (green) in HEK293 cell free culture (AID 720682). Summed up:
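Each library compound, or DMSO control, is added by pintool to medium alone, comprising DMEM and 10% FBS. Emission at 535 nm following 485 nm excitation is quantified against fluorescein.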

Assay [13] is described as follows: qHTS assay to test for compound auto fluorescence at 590 nm (red) in HEK293 cell free culture (AID 720683). The method, boiled down:
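Tox21 10K library compounds were pinned into cell-free DMEM with 10% FBS and fluorescence was read at excitation 540 nm. Activity is expressed as Rose Bengal sodium equivalency.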

Assay [14] is described as follows: qHTS assay to test for compound auto fluorescence at 590 nm (red) in HepG2 cell free culture (AID 720684). Summed up:
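Readout: intrinsic compound fluorescence at 590 nm emission after 540 nm excitation, scaled to Rose Bengal sodium. Matrix was cell-free MEM with 10% FBS; DMSO vehicle wells served as control.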

The nature of assay [15]: qHTS assay to test for compound auto fluorescence at 460 nm (blue) in HepG2 cell free culture (AID 720685). Summed up: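 Cell-free plates of MEM plus 10% FBS received 23 nL compound or DMSO vehicle; blue-channel (405/460 nm) intensity scored against triamterene as reference fluorophore.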
Assay [16] is described as follows: qHTS assay to test for compound auto fluorescence at 535 nm (green) in HepG2 cell free culture (AID 720686).
The nature of assay [17]: qHTS assay to test for compound auto fluorescence at 460 nm (blue) in HepG2 cells (AID 720687). Summed up: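 Cells (2,000/well in MEM with 10% FBS) attached overnight at 37 C, then were exposed to compound or DMSO for 1 hr at 37 C, 5% CO2. Fluorescence read at Ex/Em 405/460 nm, expressed as triamterene-equivalent signal.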
The target in assay [18] is Glucocorticoid receptor (Homo sapiens) (UniProt P04150). Nature of the assay: qHTS assay to identify small molecule agonists of the glucocorticoid receptor (GR) signaling pathway (AID 720691; active = well fitted activation curve with a large enough effect in the signal ratio in the repeat runs, not every such curve was filed as active; the % refers to the signal ratio). The method, boiled down:
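HeLa GR-bla reporter line; cells pre-incubated 4 h, compound in DMSO 18 h at 37 C; LiveBLAzer B/G FRET substrate 2 h RT; fluorescence intensity read-out.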

Assay [19] has the same target. As to the kind of experiment: qHTS assay to identify small molecule antagonists of the glucocorticoid receptor (GR) signaling pathway (AID 720692; active = well fitted inhibition curve with a large enough effect in the signal ratio in the repeat runs, not every such curve was filed as active; the % refers to the signal ratio). The method, boiled down:
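Read-out: beta-lactamase FRET substrate fluorescence, 2 h at room temperature, in HeLa cells stably carrying a GRE-driven bla reporter. Compounds were co-incubated with 5 nM dexamethasone agonist (final) for 18 h at 37 C.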

Assay [20] is described as follows: qHTS assay for small molecules that induce genotoxicity in human embryonic kidney cells expressing luciferase-tagged ATAD5 - cell viability (AID 651634; calls by dose curve; note: nearly all actives have a fitted effect of over 25% in size; note: potency is the fitted concentration of half-maximal effect). The method, boiled down:
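HEK293T ATAD5-luc cells, 2,000/well; compound 15.5 hr, 37C/5% CO2; CellTiter-Fluor 30 min, 37C; fluorescence read.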
% is set by controls: 0 for no effect and ±100 for the full control effect.

Sequence of Glucocorticoid receptor (Homo sapiens) (P04150 whole entry, looked up): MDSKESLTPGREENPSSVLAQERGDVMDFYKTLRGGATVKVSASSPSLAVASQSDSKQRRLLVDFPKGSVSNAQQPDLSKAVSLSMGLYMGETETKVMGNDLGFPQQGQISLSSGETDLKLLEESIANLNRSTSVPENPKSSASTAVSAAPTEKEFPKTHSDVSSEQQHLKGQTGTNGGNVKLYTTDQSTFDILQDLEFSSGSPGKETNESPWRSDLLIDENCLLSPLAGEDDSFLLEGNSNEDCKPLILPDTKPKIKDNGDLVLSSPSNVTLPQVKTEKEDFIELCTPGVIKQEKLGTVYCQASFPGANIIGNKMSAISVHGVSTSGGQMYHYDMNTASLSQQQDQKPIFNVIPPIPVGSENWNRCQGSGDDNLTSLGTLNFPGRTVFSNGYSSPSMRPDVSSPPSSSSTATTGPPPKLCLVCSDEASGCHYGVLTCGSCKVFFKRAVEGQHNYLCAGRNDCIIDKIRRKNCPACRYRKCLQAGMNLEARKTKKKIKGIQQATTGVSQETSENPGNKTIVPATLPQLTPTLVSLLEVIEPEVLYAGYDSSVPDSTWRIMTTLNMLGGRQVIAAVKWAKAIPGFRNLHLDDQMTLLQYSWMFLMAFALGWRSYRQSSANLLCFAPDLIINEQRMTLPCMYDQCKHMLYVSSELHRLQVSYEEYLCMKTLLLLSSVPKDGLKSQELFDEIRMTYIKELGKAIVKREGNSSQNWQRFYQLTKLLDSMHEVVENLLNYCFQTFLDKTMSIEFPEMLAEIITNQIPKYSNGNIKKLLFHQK

`COc1cc(NS(=O)(=O)c2ccc(N)cc2)nc(C)n1`: the Potency entry in [1], in assay [2], in [3], in assay [5], in assay [8] and in assay [11] was “inactive” throughout. For the same compound, the Potency result in assay [15], in assay [17], in assay [18] and in assay [19] was “inactive” each time. The compound was called inactive in assay [4], in assay [6], in [7], in assay [9], in assay [10] and in assay [12]. Also, the compound was classed as inactive in [13], in assay [14] and in assay [16].

For `CCN(CC)c1ccc(C(=C2C=CC(=[N+](CC)CC)C=C2)c2ccc(S(=O)(=O)O)cc2S(=O)(=O)[O-])cc1`, the Potency result in [1], in assay [2], in assay [8], in [11], in assay [15] and in [17] was “inactive” in each case. Besides, the Potency entry in [18] and in [19] was “inactive” each time. Besides, the Potency in [3] and in assay [20] was 27.3 µM (active) in each case. Moreover, the compound was classed as inactive in [6], in assay [7], in assay [9], in assay [10], in [12] and in [13]. In addition, the compound was classed as inactive in assay [14] and in assay [16].

Take `C1CCCCC1`: the Potency result in assay [1], in assay [2], in [20], in [5], in assay [8] and in [15] was “inactive” throughout. For the same compound, the Potency entry in assay [17], in assay [18] and in assay [19] was “inactive” in each case. Moreover, the compound was called inactive in assay [4], in [6], in assay [7], in [9], in [10] and in [12]. The compound was classed as inactive in assay [13], in [14] and in [16].

As to `CNS(=O)(=O)c1cc(C(=O)N2CCC(CCN3C4CCC3CC(n3c(C)nc5ccccc53)C4)(c3cccc(F)c3)CC2)c(Cl)cc1F` (stereo not drawn), the Potency result in assay [1], in assay [2], in [8], in assay [11], in assay [15] and in [17] was “inactive” throughout. Also, the Potency in assay [3] was 48.6 µM (active). In addition, the compound was called inactive in assay [4], in assay [6], in assay [9], in assay [10], in assay [12] and in [13]. For the same compound, the compound was classed as inactive in assay [14] and in assay [16].

With `CC(=O)C(C)=O`, the Potency result in assay [1], in [2], in assay [3], in assay [20], in assay [8] and in assay [11] was “inactive” each time. Also, the Potency entry in assay [15], in assay [17], in assay [18] and in assay [19] was “inactive” in each case. The call in assay [6], in assay [9], in [10], in [12], in assay [13] and in assay [14] was inactive. For the same compound, the result in assay [16] was inactive.

For `CC(=O)OC(C)C[N+](C)(C)C` (stereo not drawn), the Potency entry in [1], in assay [2], in assay [3], in assay [18] and in assay [19] was “inactive” each time. The result in assay [4] was inactive. Moreover, the fluorescence, relative to Rose Bengal in [6] was 0.553% [at 18.6 µM]. The fluorescence, % of fluorescein control in assay [7] is 0.0253% [at 18.6 µM]; in [16] it was -0.0048% [at 18.6 µM]. Also, the fluorescence, % of triamterene in assay [8] was -0.423% [at 18.6 µM]. Further, the fluorescence, % of fluorescent control in [9] was -0.334% [at 18.6 µM]; in [11], -0.0614% [at 18.6 µM]; in assay [13], 0.423% [at 18.6 µM]; in assay [15], -0.0627% [at 18.6 µM]; in assay [17], -0.0338% [at 18.6 µM]. In assay [10], the fluorescence, % of fluorescein is -0.0571% [at 18.6 µM]. Also, in assay [12], the activity change was -0.0135% [at 18.6 µM]. The fluorescence, % of Rose Bengal in assay [14] was -0.229% [at 18.6 µM].

Consider `CC1C(C)(C)C2=C(C(=O)CCC2)C1(C)C` (stereo not drawn), for which the Potency entry in assay [1], in assay [2], in [3], in [8], in [11] and in assay [15] was “inactive” throughout. The Potency result in assay [17], in [18] and in assay [19] was “inactive” each time. Further, the result in [4], in [6], in [7], in assay [9], in assay [10] and in assay [12] was inactive. Also, the outcome in assay [13], in assay [14] and in assay [16] was inactive.
